{"source": "PubChem BioAssay (EPA / NIEHS)", "note": "Calls of active or inactive are those of the source. How the source made its calls: active means hit-call score of the fitted dose curve at least 0.9, where 1 is the maximum; inactive means score below 0.9.", "data": [{"assay": "CCTE_Simmons_MITO_inhib_resp_rate: CCTE's HepG2 Seahorse XF Respirometric Screening Assay at Inhibited Respiratory State [full ETC block], Simmons Lab (AID 2284006)", "conditions": "actives raise or lower the signal", "experimental": "CCTE_Simmons_MITO is cell-based, respirometric assay using HepG2 cells and a Seahorse XF Analyzer to measure oxygen consumption rates over four temporal phases spanning a total of 72 minutes: pre-injection (pre-treatment), basal (following test compound injection), maximal (following FCCP uncoupler injection), and inhibited (following rotenone/antimycin A injection)CCTE_Simmons_MITO_inhib_resp_rate is one of 4 assay components calculated from the CCTE_Simmons_MITO assay. It is designed to make measurements of inhibited respiration using a form of respirometric reporter, as detected with […] signals by Seahorse XF96 technology. Data from the assay component CCTE_Simmons_MITO_inhib_resp_rate was analyzed at the endpoint, CCTE_Simmons_MITO_inhib_resp_rate_OCR, with bidirectional fitting relative to DMSO as the negative control and baseline of activity. Using a type of respirometric reporter, measures of inhibited respiration for gain or loss-of-signal activity can be used to understand cellular oxygen consumption as it relates to cellular respiration. To generalize the intended target to other relatable targets, this assay endpoint is annotated to the mitochondria intended target family, where the subfamily is respiration.\nTest chemicals were administered as a titrated series of 7 concentrations from 125 nM up to 100 uM [final] prior to kinetic endpoint detection at 6 minute intervals [3 min mix followed by 3 minutes measure] for 72 minutes. Three biological replicates of technical singles were run for every chemical concentration tested. Dimethylsulfoxide [DMSO] was used as the vehicle control. The electron transport chain inhibitor fenpyroximate was used as the positive control for decreased basal respiration and was administered as a titrated series of 6 concentrations from 250 nM up to 2.75 uM [final] with technical triplicates for the top concentration only. The uncoupler 2,4-dintirophenol was used as the positive control for increased basal respiration and was administered as a titrated series of 6 concentrations from 938 nM up to 40 uM [final] with technical triplicates for the top concentration only. A Seahorse XF Analzyer is required to measure the response.", "values": [{"smiles": "O=[N+]([O-])c1cc(C(F)(F)F)c(Cl)c([N+](=O)[O-])c1Nc1ncc(C(F)(F)F)cc1Cl", "outcome": "inactive"}, {"smiles": "O=C(O)c1cc(Oc2ccc(C(F)(F)F)cc2Cl)ccc1[N+](=O)[O-]", "outcome": "inactive"}, {"smiles": "CCOP(=O)(NC(C)C)Oc1ccc(SC)c(C)c1", "note": "(stereo not drawn)", "outcome": "inactive"}, {"smiles": "CSC1=N[C@@](C)(c2ccccc2)C(=O)N1Nc1ccccc1", "outcome": "inactive"}, {"smiles": "CCCCOC(=O)[C@@H](C)Oc1ccc(Oc2ccc(C#N)cc2F)cc1", "outcome": "inactive"}, {"smiles": "CCCOCC(=Nc1ccc(Cl)cc1C(F)(F)F)n1ccnc1", "outcome": "inactive"}, {"smiles": "C=C(C)[C@H]1Cc2c(ccc3c2O[C@@H]2COc4cc(OC)c(OC)cc4[C@@H]2C3=O)O1", "AC50": "0.0842 µM (active)"}, {"smiles": "C#CCC1=C(C)C(OC(=O)C2C(C=C(C)C)C2(C)C)CC1=O", "note": "(stereo not drawn)", "outcome": "inactive"}, {"smiles": "CN(C)[C@@H]1C(=O)C(C(N)=O)=C(O)[C@@]2(O)C(=O)C3=C(O)c4c(O)cccc4[C@@](C)(O)[C@H]3[C@H](O)[C@@H]12", "outcome": "inactive"}, {"smiles": "FC(F)C(F)(F)OCC(Cn1cncn1)c1ccc(Cl)cc1Cl", "note": "(stereo not drawn)", "outcome": "inactive"}, {"smiles": "CON=C(C(=O)OC)c1ccccc1CON=C(C)c1cccc(C(F)(F)F)c1", "AC50": "14.8 µM (active)"}, {"smiles": "CC(COc1ccc(Oc2ccccc2)cc1)Oc1ccccn1", "note": "(stereo not drawn)", "outcome": "inactive"}, {"smiles": "CCOP(=S)(Oc1cnc(C(C)(C)C)nc1)OC(C)C", "note": "(stereo not drawn)", "outcome": "inactive"}, {"smiles": "N#CSCSC#N", "outcome": "inactive"}, {"smiles": "C[Si](Cn1cncn1)(c1ccc(F)cc1)c1ccc(F)cc1", "outcome": "inactive"}, {"smiles": "CC[C@H](C)[C@H]1O[C@]2(C=C[C@@H]1C)C[C@@H]1C[C@@H](C/C=C(\\C)[C@@H](O[C@H]3C[C@H](OC)[C@@H](O[C@H]4C[C@H](OC)[C@@H](NC)[C@H](C)O4)[C@H](C)O3)[C@@H](C)/C=C/C=C3\\CO[C@@H]4[C@H](O)C(C)=C[C@@H](C(=O)O1)[C@]34O)O2", "AC50": "84.7 µM (active)"}, {"smiles": "CCC(=O)Nc1ccc(Cl)c(Cl)c1", "outcome": "inactive"}, {"smiles": "CCCSP(=O)(OCC)SCCC", "outcome": "inactive"}, {"smiles": "COP(=O)(OC)OC(Br)C(Cl)(Cl)Br", "note": "(stereo not drawn)", "outcome": "inactive"}, {"smiles": "CCc1cccc(C)c1N(C(=O)CCl)C(C)COC", "note": "(stereo not drawn)", "outcome": "inactive"}, {"smiles": "CCC(CC)Nc1c([N+](=O)[O-])cc(C)c(C)c1[N+](=O)[O-]", "outcome": "inactive"}, {"smiles": "CCCSP(=O)(OCC)Oc1ccc(Br)cc1Cl", "note": "(stereo not drawn)", "outcome": "inactive"}, {"smiles": "CCc1cccc(CC)c1N(COC)C(=O)CCl", "outcome": "inactive"}, {"smiles": "CC(C)N(C(=O)SCC(Cl)=C(Cl)Cl)C(C)C", "outcome": "inactive"}, {"smiles": "CC(C1CC1)C(O)(Cn1cncn1)c1ccc(Cl)cc1", "note": "(stereo not drawn)", "outcome": "inactive"}, {"smiles": "CC(C)=CC1C(C(=O)OCN2C(=O)C3=C(CCCC3)C2=O)C1(C)C", "note": "(stereo not drawn)", "outcome": "inactive"}, {"smiles": "CC1(C(=O)Nc2ccc(O)c(Cl)c2Cl)CCCCC1", "outcome": "inactive"}, {"smiles": "CCOP(=S)(OCC)SCCSCC", "outcome": "inactive"}]}]}
